{
  "source": "ChEMBL document CHEMBL3988442",
  "about": "“University of Dundee, Small-Polar-MMV Screening Library” (2021)",
  "note": "Screen size: about 48,000 compounds; about 13,000 (27%) showed an effect of 50% or more. The list shows a part of the results.",
  "data": [
    {"system": "Wolbachia pipientis", "experiment": "Anti-Wolbachia Cell-Based Screen", "assay_type": "functional", "set-up": "scale not given: in the data most compounds retested in dose-response had high values", "conditions": "5 µM", "units": {"Percent Effect": "%"}, "values": [
      {"smiles": "CN1CCN(C(=O)c2cccc(OCc3cscn3)c2)CC1", "Percent Effect": -0.311},
      {"smiles": "COc1ccc(NC(=O)C2CCCO2)cc1OCc1cccnc1", "note": "(stereo unspecified)", "Percent Effect": 5.381},
      {"smiles": "c1ccc(CN2CCC3(CC2)Nc2ccccc2CO3)cc1", "Percent Effect": 107.9},
      {"smiles": "CC(=O)N1N=C(c2cccs2)OC1C(=O)NCc1ccc(C)o1", "note": "(stereo unspecified)", "Percent Effect": 124.5},
      {"smiles": "Cc1ccc(C(=O)N[C@H]2CN(CCO)C[C@@H]2C2CC2)cc1Cl", "Percent Effect": 4.454},
      {"smiles": "Cc1ncncc1C(=O)N1CCCN(Cc2cnn(C(C)C)c2)CC1", "Percent Effect": -23.75},
      {"smiles": "CCCN1CCCC2(CCN(S(=O)(=O)c3cccnc3)C2)C1=O", "note": "(stereo unspecified)", "Percent Effect": 3.088},
      {"smiles": "OC1(CNCCc2nc3c(s2)CCCC3)CNCCOC1", "note": "(stereo unspecified)", "Percent Effect": 109},
      {"smiles": "CCOCC1CN(C(=O)N(C)C)Cc2nnn(CC3CC3)c21", "note": "(stereo unspecified)", "Percent Effect": -7.85},
      {"smiles": "O=C(NC1=NCCS1)C1CSCN1C(=O)C1CCCC1", "note": "(stereo unspecified)", "Percent Effect": -6.178},
      {"smiles": "CCc1nc2n(n1)CC(Nc1nc(C)cc(N(C)C)n1)CC2", "note": "(stereo unspecified)", "Percent Effect": 2.422},
      {"smiles": "CC(C1CC1)N(CC(=O)NCC(F)(F)F)C1CC1", "note": "(stereo unspecified)", "Percent Effect": -3.588},
      {"smiles": "O=C(c1cn(-c2ccccc2)nn1)N1CCCC(n2cccn2)C1", "note": "(stereo unspecified)", "Percent Effect": 123.4},
      {"smiles": "Cc1nc(CN2CC[C@H]3[C@@H]2CCC(=O)N3c2cnn(C)c2)cs1.O=C(O)C(F)(F)F", "Percent Effect": 98.36},
      {"smiles": "Cc1ccc(OCC(=O)NS(=O)(=O)Cc2ccccc2)cc1", "Percent Effect": 1.419},
      {"smiles": "CCN1CCC(CNC(=O)C(c2ccc(F)cc2)N(C)C)(N(C)C)CC1", "note": "(stereo unspecified)", "Percent Effect": -1.923},
      {"smiles": "Cc1ccccc1-c1cc(C(=O)NCCN2CCCS2(=O)=O)[nH]n1", "Percent Effect": -0.2577},
      {"smiles": "O=C(Cc1ccsc1)NCC1OCCc2cn(CC3CC3)nc21", "note": "(stereo unspecified)", "Percent Effect": -4.734},
      {"smiles": "O=S(=O)(C1CC1)N1CC[C@]2(C[C@H](OCC3CCOCC3)CO2)C1", "Percent Effect": 2.042},
      {"smiles": "O=C(NCCOCC(F)(F)F)c1ccc(-c2ccco2)[nH]c1=O", "Percent Effect": 3.056},
      {"smiles": "COc1cnc(N2CCCN(c3ccc(F)cc3)CC2)nc1", "Percent Effect": 8.48},
      {"smiles": "O=C(O)C(F)(F)F.OCCOCc1nnn2c1CN(c1ncccn1)CCC2", "Percent Effect": 8.15},
      {"smiles": "Cc1noc(NCc2ccc(F)cc2F)n1", "Percent Effect": 23.53},
      {"smiles": "CCc1nnc(CN(C)Cc2cccc(C(=O)Nc3cnn(C)c3)c2)o1", "Percent Effect": -6.481},
      {"smiles": "CC1N(CC2CC2)C(=O)COC12CCN(Cc1nccs1)CC2.O=C(O)C(F)(F)F", "note": "(stereo unspecified)", "Percent Effect": -4.952},
      {"smiles": "COc1ccc(OCCCNC(=O)NCc2csc(C)n2)cc1", "Percent Effect": -1.518},
      {"smiles": "O=C(O)[C@@H]1CN(C(=O)c2ccc(F)c(F)c2)C[C@H]1c1cccc(F)c1", "Percent Effect": 133.7},
      {"smiles": "CC(NC(=O)N1CCC(CC(N)=O)CC1)c1csc2ccccc12", "note": "(stereo unspecified)", "Percent Effect": -9.558},
      {"smiles": "COc1ccc(C(C#N)NC(=O)Cc2ccc(F)c(F)c2)c(OC)c1", "note": "(stereo unspecified)", "Percent Effect": 86.82},
      {"smiles": "CC(C)c1nc(/C=C/c2cnn(-c3ccc(Cl)cc3)c2)ncc1C(=O)O", "Percent Effect": -7.437},
      {"smiles": "CCNC(=O)N1CCC2(CC1)CCn1c(-c3ccccc3)cnc12", "Percent Effect": -10.02},
      {"smiles": "O=C1NCC2(CCCN(Cc3ccc(F)cc3)C2)Oc2ccccc21", "note": "(stereo unspecified)", "Percent Effect": 110.4},
      {"smiles": "CCn1cc(CN2CCCCC2CCn2ccnc2C)cc1C#N", "note": "(stereo unspecified)", "Percent Effect": -5.966},
      {"smiles": "CN1CCC(c2nccnc2Nc2cnccn2)CC1", "Percent Effect": 94.48},
      {"smiles": "O=C(CCc1ccsc1)N1CCCCC1Cn1cccn1", "note": "(stereo unspecified)", "Percent Effect": 114.6},
      {"smiles": "CCS(=O)(=O)NCC1CCN(c2cnccn2)CC1", "Percent Effect": 106},
      {"smiles": "CN(C)C(C(=O)N1CC(Oc2ccccc2F)C1)c1ccc(F)cc1", "note": "(stereo unspecified)", "Percent Effect": 10.57},
      {"smiles": "CSc1cc2c(cc1NC(=O)N(C)Cc1ccncc1)OCCO2", "Percent Effect": -3.541},
      {"smiles": "CCCS(=O)(=O)N1CCC(c2ccc(OC)cc2)CC1", "Percent Effect": -3.773},
      {"smiles": "Cc1nc(CN2CCc3cncnc3C2)oc1C", "Percent Effect": -4.156},
      {"smiles": "CS(=O)(=O)NCCCN1CCCC1Cc1ccccc1", "note": "(stereo unspecified)", "Percent Effect": -4.416},
      {"smiles": "COCCNC(=O)C1(c2ccccc2C)CCOCC1", "Percent Effect": 3.195},
      {"smiles": "CCOc1ccc(CN2CCN(C(=O)c3ccc(C)n3C)CC2)cc1", "Percent Effect": 6.046},
      {"smiles": "Cc1nc2ccccn2c1CN1C[C@@H](CN(C)CCO)[C@@H](CO)C1", "Percent Effect": -4.106},
      {"smiles": "COCCN1CCC(CNc2cnc3ccccc3n2)CC1", "Percent Effect": -17.24},
      {"smiles": "COc1cc2[nH]c(=O)c(CN3CCCC3C)cc2c(OC)c1OC", "note": "(stereo unspecified)", "Percent Effect": -17.42},
      {"smiles": "CN(Cc1ccccc1F)C(=O)COC(=O)c1cc(Cl)c[nH]1", "Percent Effect": 87.09},
      {"smiles": "Cc1cc(NC2CCCN(Cc3ccc(F)cc3)C2)n2nc(C)cc2n1", "note": "(stereo unspecified)", "Percent Effect": 43.11},
      {"smiles": "COCC1Cn2nnc(-c3cnn(C)c3)c2CN1Cc1ccsc1.O=C(O)C(F)(F)F", "note": "(stereo unspecified)", "Percent Effect": 97.96},
      {"smiles": "CC(C)Oc1cc(N2CCC3(CC2)[C@H](O)C[C@@H]3O)nc(N)n1", "Percent Effect": 12.72},
      {"smiles": "CCc1ccc(C(=O)N2CCCC(c3nn[nH]n3)C2)cc1", "note": "(stereo unspecified)", "Percent Effect": 6.219}
    ]}
  ]
}
